Data as given in PubChem BioAssay AID1159580 (chemical genetic matrix, 2015).
The campaign covered roughly 5,500 compounds. About 2,000 (36%) were called active. Not shown: some 18% with an inconclusive outcome. Cut-off read from the data, not from the text of the source: active = normalized growth mostly below about 0.91 (no sharp cut-off); inconclusive = no clear call, values can overlap the other calls; inactive = mostly above about 0.92. This is one part of the list.

Assay: chemical genetic growth profiling, strain panel (AID 1159580);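 note: tested at 20 µM; growth read once vehicle control cultures reached saturation at 30 °C; 1 = growth at the plate median or of vehicle wells; lower values mean less growth of the strain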
Details: S. cerevisiae deletion strains, growth OD

Measured: normalized growth

Cn1cnc(CCN)c1
inactive: locus YAL013W, strain DEP1, hits give low values 1.01 | locus YAL040C, strain CLN3, hits give low values 0.999 | locus YCL061C, strain MRC1 (second series), hits give low values 0.995 | locus YDR363W, strain ESC2, hits give low values 0.979 | locus YER002W, strain NOP16, hits give low values 0.98 | locus YGR078C, strain PAC10, hits give low values 1.01 | locus YGR229C, strain SMI1, hits give low values 1.01 | locus YJR075W, strain HOC1, hits give low values 1.01 | locus YMR263W, strain SAP30, hits give low values 1 | locus YNL153C, strain GIM3, hits give low values 1 | locus YNL175C, strain NOP13, hits give low values 0.986 | locus YNL197C, strain WHI3, hits give low values 0.992 | locus YNL224C, strain SQS1, hits give low values 0.983 | locus YNL322C, strain KRE1, hits give low values 1.01 | locus YOR083W, strain WHI5 (second series), hits give low values 0.99
